# According to the supplement of paper PMC10849652:
# About 8,800 targets were measured; listed, in parts, are those with a hit and a random draw of the rest. About 0.5% of all pairs of compound and target were hits. A number with no mark means an inactive call.
# Columns and labels:
# Assay in all cases: log2 fold change, soluble protein after heating vs DMSO (PISA); higher = thermal stabilisation; K562 lysate, 10 uM; active = over 0.2 and 3.5 SD of the protein, either way, in both replicates (recomputed)
# lapatinib = compound: CS(=O)(=O)CCNCc1ccc(-c2ccc3ncnc(Nc4ccc(OCc5cccc(F)c5)c(Cl)c4)c3c2)o1 [lapatinib]
# Method in brief: (§1)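 The values are log-two fold changes in thermal stability compared with solvent controls and come from duplicates. They were obtained by TMTpro 16plex LC-MS/MS, with channel sums equalised, on the supernatant after 21,000xg for 90 min. That supernatant came from crude K562 extract at 1 mg/mL protein treated with 10 μM compound for 30 min, heated for 3 min across 48°C-58°C, pooled and brought to 0.5% NP-40 at 4°C.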
# pictilisib = compound: CS(=O)(=O)N1CCN(Cc2cc3nc(-c4cccc5[nH]ncc45)nc(N4CCOCC4)c3s2)CC1 [pictilisib]
# Method in brief: as §1
# crizotinib = compound: C[C@@H](Oc1cc(-c2cnn(C3CCNCC3)c2)cnc1N)c1c(Cl)ccc(F)c1Cl [crizotinib]
# Method in brief: as §1
# [1] = compound: C[C@H](C1=CC=C(C=C1)C(=O)NC2=C3C=CNC3=NC=C2)N
# Method in brief: as §1
# duvelisib = compound: C[C@H](Nc1ncnc2nc[nH]c12)c1cc2cccc(Cl)c2c(=O)n1-c1ccccc1 [duvelisib]
# Method in brief: as §1
# gandotinib = compound: Cc1cc(Nc2cc(CN3CCOCC3)c3nc(C)c(Cc4ccc(Cl)cc4F)n3n2)n[nH]1 [gandotinib]
# Method in brief: as §1
# tozasertib = compound: Cc1cc(Nc2cc(N3CCN(C)CC3)nc(Sc3ccc(NC(=O)C4CC4)cc3)n2)n[nH]1 [tozasertib]
# Method in brief: as §1
# doramapimod = compound: Cc1ccc(-n2nc(C(C)(C)C)cc2NC(=O)Nc2ccc(OCCN3CCOCC3)c3ccccc23)cc1 [doramapimod]
# Method in brief: as §1
# bafetinib = compound: Cc1ccc(NC(=O)c2ccc(CN3CC[C@H](N(C)C)C3)c(C(F)(F)F)c2)cc1Nc1nccc(-c2cncnc2)n1 [bafetinib]
# Method in brief: as §1
# [2] = compound: Cc1cccc(CC(=O)N2CCc3c2ccc(-c2cn(C)c4ncnc(N)c24)c3F)n1
# Method in brief: as §1
# nilotinib = compound: Cc1cn(-c2cc(NC(=O)c3ccc(C)c(Nc4nccc(-c5cccnc5)n4)c3)cc(C(F)(F)F)c2)cn1 [nilotinib]
# Method in brief: as §1
# [3] = compound: Cc1nc(Nc2n[nH]c3c2CN(C(=O)N[C@H](CN(C)C)c2ccccc2)C3(C)C)c2sccc2n1
# Method in brief: as §1
# dasatinib = compound: Cc1nc(Nc2ncc(C(=O)Nc3c(C)cccc3Cl)s2)cc(N2CCN(CCO)CC2)n1 [dasatinib]
# Method in brief: as §1
# [4] = compound: Cc1ncc(-c2ccnc(Nc3ccc(S(C)(=O)=O)cc3)n2)n1C(C)C
# Method in brief: as §1
# [5] = compound: Cn1cc(-c2ccc3c(c2)CCN3C(=O)Cc2cccc(C(F)(F)F)c2)c2c(N)ncnc21
# Method in brief: as §1
# quisinostat = compound: Cn1cc(CNCC2CCN(c3ncc(C(=O)NO)cn3)CC2)c2ccccc21 [quisinostat]
# Method in brief: as §1
# tipifarnib = compound: Cn1cncc1[C@@](N)(c1ccc(Cl)cc1)c1ccc2c(c1)c(-c1cccc(Cl)c1)cc(=O)n2C [tipifarnib]
# Method in brief: as §1
# [6] = compound: NC(=O)Nc1cc(-c2cccc(F)c2)sc1C(=O)N[C@H]1CCCNC1
# Method in brief: as §1
# [7] = compound: NC(=O)c1cnc(N[C@@H]2CCCC[C@@H]2N)nc1Nc1cccc(-n2nccn2)c1
# Method in brief: as §1
# [8] = compound: NC1(c2ccc(-c3nc4ccn5c(=O)[nH]nc5c4cc3-c3ccccc3)cc2)CCC1
# Method in brief: as §1
# Sequence of UniProt P27824 (P27824 whole entry, looked up): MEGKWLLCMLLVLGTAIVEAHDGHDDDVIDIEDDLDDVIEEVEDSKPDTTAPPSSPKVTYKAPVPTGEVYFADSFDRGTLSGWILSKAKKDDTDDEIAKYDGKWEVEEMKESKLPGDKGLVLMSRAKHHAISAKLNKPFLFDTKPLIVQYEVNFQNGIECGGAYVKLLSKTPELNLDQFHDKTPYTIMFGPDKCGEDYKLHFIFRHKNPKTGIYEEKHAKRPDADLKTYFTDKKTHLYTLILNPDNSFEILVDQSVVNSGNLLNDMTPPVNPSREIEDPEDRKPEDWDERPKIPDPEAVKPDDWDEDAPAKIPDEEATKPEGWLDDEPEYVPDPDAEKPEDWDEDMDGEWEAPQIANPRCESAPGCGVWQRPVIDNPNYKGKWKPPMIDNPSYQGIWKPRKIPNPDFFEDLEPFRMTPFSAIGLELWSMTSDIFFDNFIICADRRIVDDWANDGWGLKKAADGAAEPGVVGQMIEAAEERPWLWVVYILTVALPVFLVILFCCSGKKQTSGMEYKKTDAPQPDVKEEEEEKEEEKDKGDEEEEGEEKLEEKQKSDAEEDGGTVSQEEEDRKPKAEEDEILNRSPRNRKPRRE
# Sequence of UniProt Q8N4J0 (Q8N4J0 whole entry, looked up): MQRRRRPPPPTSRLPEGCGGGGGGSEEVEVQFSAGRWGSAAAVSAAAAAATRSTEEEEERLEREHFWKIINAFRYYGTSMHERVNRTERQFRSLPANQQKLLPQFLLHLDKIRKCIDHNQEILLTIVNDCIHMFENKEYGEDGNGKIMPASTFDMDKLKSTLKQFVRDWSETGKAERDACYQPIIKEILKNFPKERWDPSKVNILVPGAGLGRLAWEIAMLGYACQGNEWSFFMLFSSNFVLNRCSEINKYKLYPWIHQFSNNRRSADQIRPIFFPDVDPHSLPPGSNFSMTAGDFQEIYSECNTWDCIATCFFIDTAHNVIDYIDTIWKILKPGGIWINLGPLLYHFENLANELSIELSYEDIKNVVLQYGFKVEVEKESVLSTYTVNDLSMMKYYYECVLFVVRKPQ
# Sequence of UniProt Q13535 (Q13535 whole entry, looked up): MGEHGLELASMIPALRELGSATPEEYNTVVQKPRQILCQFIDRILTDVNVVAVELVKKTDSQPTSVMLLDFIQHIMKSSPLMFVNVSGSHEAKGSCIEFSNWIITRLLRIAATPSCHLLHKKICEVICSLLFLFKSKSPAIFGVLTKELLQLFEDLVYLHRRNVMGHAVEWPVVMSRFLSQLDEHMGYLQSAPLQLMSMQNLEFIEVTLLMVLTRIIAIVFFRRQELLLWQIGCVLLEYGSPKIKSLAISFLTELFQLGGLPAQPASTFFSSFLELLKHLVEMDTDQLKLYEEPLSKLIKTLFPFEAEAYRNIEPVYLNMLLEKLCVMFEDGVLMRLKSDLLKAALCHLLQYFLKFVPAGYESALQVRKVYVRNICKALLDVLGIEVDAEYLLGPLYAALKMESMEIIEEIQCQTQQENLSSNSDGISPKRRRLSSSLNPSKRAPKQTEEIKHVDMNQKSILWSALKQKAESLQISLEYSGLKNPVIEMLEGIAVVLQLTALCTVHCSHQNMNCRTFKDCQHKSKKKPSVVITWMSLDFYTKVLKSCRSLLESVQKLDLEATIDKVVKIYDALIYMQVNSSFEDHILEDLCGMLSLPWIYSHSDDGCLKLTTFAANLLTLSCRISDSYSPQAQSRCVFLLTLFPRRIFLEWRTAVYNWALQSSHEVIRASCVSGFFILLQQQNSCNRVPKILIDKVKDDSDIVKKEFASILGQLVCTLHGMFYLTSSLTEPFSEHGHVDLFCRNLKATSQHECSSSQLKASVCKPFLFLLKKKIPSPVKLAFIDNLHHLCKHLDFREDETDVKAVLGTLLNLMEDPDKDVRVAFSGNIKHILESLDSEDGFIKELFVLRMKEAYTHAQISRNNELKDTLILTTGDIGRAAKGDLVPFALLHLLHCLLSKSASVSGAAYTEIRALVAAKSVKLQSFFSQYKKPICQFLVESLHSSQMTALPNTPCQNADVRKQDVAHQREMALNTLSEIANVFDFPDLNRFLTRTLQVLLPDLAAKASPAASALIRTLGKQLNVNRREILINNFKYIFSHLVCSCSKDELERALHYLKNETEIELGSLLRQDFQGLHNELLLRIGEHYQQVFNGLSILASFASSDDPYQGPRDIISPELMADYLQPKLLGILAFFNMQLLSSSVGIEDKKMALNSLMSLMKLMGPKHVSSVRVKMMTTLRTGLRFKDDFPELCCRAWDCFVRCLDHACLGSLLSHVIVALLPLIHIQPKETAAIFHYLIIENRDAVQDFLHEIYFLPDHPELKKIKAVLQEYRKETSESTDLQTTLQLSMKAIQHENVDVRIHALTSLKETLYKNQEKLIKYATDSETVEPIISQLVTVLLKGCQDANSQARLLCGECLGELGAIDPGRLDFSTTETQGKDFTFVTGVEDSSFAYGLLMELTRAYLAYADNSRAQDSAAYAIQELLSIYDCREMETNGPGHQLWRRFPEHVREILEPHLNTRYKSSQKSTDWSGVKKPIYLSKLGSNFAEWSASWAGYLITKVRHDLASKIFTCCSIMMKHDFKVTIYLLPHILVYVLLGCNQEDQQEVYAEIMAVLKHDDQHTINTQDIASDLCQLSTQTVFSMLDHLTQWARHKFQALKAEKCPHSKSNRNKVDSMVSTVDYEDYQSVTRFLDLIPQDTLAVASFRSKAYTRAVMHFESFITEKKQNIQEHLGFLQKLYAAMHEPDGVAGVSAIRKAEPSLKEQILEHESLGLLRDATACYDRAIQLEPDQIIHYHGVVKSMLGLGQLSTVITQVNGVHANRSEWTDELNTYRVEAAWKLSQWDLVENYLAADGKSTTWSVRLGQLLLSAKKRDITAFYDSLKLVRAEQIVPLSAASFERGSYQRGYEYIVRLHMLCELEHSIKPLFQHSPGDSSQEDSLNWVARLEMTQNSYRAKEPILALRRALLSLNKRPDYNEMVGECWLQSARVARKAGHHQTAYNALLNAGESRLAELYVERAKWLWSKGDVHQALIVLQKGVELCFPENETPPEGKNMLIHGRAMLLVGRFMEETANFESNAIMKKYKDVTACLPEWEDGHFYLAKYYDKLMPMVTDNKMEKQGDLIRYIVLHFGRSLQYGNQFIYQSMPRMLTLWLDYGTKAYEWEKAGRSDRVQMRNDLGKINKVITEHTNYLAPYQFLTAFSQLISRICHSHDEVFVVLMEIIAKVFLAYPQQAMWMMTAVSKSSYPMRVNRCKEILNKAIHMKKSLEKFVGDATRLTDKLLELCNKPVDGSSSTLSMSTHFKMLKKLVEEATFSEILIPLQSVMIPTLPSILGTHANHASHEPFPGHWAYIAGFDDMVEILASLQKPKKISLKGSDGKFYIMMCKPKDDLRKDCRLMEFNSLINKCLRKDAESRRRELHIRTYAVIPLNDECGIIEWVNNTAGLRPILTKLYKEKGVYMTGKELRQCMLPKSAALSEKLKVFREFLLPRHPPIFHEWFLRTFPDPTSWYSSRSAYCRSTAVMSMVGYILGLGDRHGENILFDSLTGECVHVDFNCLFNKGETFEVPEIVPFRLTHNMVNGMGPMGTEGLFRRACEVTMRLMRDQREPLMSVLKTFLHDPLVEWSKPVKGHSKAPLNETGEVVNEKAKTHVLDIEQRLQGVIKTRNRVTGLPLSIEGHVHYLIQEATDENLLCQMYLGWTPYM
# Sequence of UniProt Q99700 (Q99700 whole entry, looked up): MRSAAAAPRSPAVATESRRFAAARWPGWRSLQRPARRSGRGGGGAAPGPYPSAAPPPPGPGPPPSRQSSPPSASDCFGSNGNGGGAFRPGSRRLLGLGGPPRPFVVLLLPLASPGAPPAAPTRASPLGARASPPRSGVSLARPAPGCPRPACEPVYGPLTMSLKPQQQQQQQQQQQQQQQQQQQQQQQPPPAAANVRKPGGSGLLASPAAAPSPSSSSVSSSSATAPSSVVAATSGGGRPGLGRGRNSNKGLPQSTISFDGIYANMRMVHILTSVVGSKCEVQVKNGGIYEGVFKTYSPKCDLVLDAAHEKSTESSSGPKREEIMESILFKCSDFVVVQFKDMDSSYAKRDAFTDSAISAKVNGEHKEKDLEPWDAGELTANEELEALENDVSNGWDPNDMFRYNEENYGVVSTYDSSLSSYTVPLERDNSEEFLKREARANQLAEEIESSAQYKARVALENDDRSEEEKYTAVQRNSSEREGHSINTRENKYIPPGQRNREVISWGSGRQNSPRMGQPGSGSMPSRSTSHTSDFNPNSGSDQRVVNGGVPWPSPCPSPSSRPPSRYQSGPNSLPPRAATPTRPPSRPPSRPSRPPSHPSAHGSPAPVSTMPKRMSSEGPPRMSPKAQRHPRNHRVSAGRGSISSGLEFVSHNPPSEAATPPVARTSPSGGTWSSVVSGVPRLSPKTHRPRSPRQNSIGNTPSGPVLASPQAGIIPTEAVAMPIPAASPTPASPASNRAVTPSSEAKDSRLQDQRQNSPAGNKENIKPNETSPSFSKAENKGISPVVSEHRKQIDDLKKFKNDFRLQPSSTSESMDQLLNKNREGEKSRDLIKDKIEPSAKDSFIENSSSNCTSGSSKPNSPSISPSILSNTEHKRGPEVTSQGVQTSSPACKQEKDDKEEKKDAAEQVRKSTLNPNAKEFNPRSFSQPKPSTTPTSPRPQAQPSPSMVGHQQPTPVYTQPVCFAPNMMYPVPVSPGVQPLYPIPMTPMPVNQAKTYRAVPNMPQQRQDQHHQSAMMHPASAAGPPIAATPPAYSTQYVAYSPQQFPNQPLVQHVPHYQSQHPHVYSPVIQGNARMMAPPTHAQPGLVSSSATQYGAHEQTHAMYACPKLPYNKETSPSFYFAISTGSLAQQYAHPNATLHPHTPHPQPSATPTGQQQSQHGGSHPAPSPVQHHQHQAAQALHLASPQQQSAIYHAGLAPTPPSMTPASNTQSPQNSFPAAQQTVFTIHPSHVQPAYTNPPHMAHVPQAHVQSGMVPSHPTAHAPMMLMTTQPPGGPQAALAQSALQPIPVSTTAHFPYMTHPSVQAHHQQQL
# Sequence of UniProt Q9BUK0 (Q9BUK0 whole entry, looked up): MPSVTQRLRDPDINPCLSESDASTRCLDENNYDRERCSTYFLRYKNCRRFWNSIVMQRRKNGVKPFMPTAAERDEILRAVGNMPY
Target,log2 fold change (lapatinib),log2 fold change (pictilisib),log2 fold change (crizotinib),log2 fold change [1],log2 fold change (duvelisib),log2 fold change (gandotinib),log2 fold change (tozasertib),log2 fold change (doramapimod),log2 fold change (bafetinib),log2 fold change [2],log2 fold change (nilotinib),log2 fold change [3],log2 fold change (dasatinib),log2 fold change [4],log2 fold change [5],log2 fold change (quisinostat),log2 fold change (tipifarnib),log2 fold change [6],log2 fold change [7],log2 fold change [8]
CHCHD7 isoform 4 (UniProt Q9BUK0),0.079,0.06,-0.052,-0.382 (active),-0.01,0.266,-0.077,0.026,-0.001,0.187,-0.147,0.031,-0.044,-0.147,0.041,-0.207,-0.117,0.055,-0.04,–
CCT6A (UniProt P40227),-0.01,0.008,0.026,0.009,-0.004,-0.018,-0.012,-0.013,0.013,-0.028,-0.003,-0.004,-0.001,-0.007,0.001,0.037,0.014,-0.005,0.003,0.005
ATXN2 (UniProt Q99700),0.006,-0.042,0.028,0.019,0.025,0.001,0.011,0.017,-0.012,-0.006,-0.04,0.023,0.023,-0.003,0.047,-0.065,0.014,0.045,0.011,-0.028
CANX isoform 2 (UniProt P27824),0.018,0.037,-0.002,-0.037,0.015,0.026,0.015,0.006,0.017,0.052,-0.006,0.008,0.012,-0.02,-0.02,-0.029,-0.064,-0.011,-0.004,-0.011
CBFA2T3 (UniProt O75081),0.041,-0.038,0.013,0.017,0.006,-0.001,-0.014,0.007,-0.007,0.05,-0.018,0.02,-0.026,-0.019,-0.008,-0.07,-0.047,0.043,0,0.001
CARNMT1 (UniProt Q8N4J0),0.01,-0.029,-0.131,-0.354 (active),0.018,0.038,-0.04,0.01,-0.078,0.181,0.019,-0.016,0.003,-0.019,0.006,-0.173,0.011,0.004,0.019,-0.023
ATR (UniProt Q13535),-0.036,0.408 (active),-0.1,-0.158,0.032,0.117,0.044,0.068,-0.033,0.161,-0.075,0.002,0.001,0.013,0.001,-0.219,-0.032,0.047,0.014,-0.085
C3 (UniProt P01024),0.011,-0.01,0.042,-0.095,-0.073,0.044,0.068,-0.006,0.019,0.019,0.001,0.027,0.069,-0.006,-0.022,-0.085,0.027,-0.025,-0.066,0.012
